Data taken from PubChem BioAssay (NCATS).
Records with an inconclusive call do not appear. A number with no mark means an inactive call. Active and inactive are the calls of the source. Calls follow the shape of the dose curve; as a rule, active = well fitted inhibition curve with a large enough effect; inconclusive = small, poorly fitted or top-dose-only effect; inactive = flat fitted curve, though single readings scatter.

molecular target: Phospholipid hydroperoxide glutathione peroxidase GPX4 (Homo sapiens) (UniProt P36969); assay: Primary qHTS Assay for Inhibitors of Recombinant Selenoprotein Glutathione Peroxidase 4 (GPX4) (AID 1845192); conditions: recombinant GPX4, GR-coupled NADPH fluorescence, 15 min; series mostly up to 50 µM; activity change, negative = inhibition: at the top concentration; also: nearly all actives have a fitted effect of over 65% in size
Sequence (P36969 whole entry, looked up): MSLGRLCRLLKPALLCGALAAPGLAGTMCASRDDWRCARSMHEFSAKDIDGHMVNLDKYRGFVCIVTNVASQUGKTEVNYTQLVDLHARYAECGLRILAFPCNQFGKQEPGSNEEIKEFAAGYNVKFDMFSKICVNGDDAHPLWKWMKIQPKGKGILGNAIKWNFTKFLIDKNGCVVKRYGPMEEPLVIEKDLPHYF
From the text: Assay Provider: Elias S.J. Arner MD PhD.
Department of Medical Biochemistry and Biophysics
Karolinska Institutet, Solna, Stockholm, Sweden
Selenoprotein glutathione peroxidases (GPX), like the ubiquitously expressed GPX1 and the ferroptosis modulator GPX4, enact their antioxidant activities by reducing hydroperoxides using glutathione. […] GPX1 and GPX4 inhibitors have thus shown promise as anti-cancer agents. Existing inhibitors are often promiscuous, or modulate GPX activity only indirectly, so novel direct inhibitors identified through screening against GPX1 and GPX4 could be valuable. Here, we developed optimized glutathione reductase (GR)-coupled GPX assays for the biochemical high-throughput screen (HTS) of almost 12,000 compounds with known mechanisms of action. Initial hits were triaged using a GR counter-screen, assessed for isoform specificity using a separate GPX2 assay, and were assessed for general selenocysteine-targeting activity using a thioredoxin reductase (TXNRD1) assay. With this suite of assays, we identified novel GPX1/GPX2- and GPX4-specific inhibitors and can here present a validated pipeline for future discovery research for selenoprotein-targeting agents.
SEQUENCE No. (e.g., 1, 2, 3, etc.); […] (e.g., Cells, Incubation, Reagent, etc.); VALUE; DESCRIPTION.
1; Reagent 1; 3 uL; 333.33 nM GPx4 enzyme or no enzyme control in 1536-well, black, solid Greiner assay plate.
2; Compound; 25 nL; Kalypsis pin tool (Wako USA) equipped with a 1536-well pin head.
3; Incubation; 30 min; room temperature.
4; Reagent 2; 1 uL; 500 nM GR, 5 mM GSH, 2.5 mM NADPH solution
5; Reagent 3; 1 uL; 2.5 mM CHP in 50% EtOH.
6; Detection; Fluorescence; ViewLux microplate reader, excitation 340 nm and emission 450 nm.
7; Incubation; 15 min; room temperature.
8; Detection; Fluorescence; ViewLux microplate reader, excitation 340 nm and emission 450 nm.
NOTES (numbers refer to Sequence numbers above)
1. 3 µL of 333.33 nM GPX4 and 0.016% BSA in assay buffer (50 mM Tris-HCl, 2 mM EDTA (pH 7.5), 150 mM NaCl) was added to columns 3-48 of 1536-well plates using a BioRAPTR Flying Reagent Dispenser (Let's Go Robotics (LGR), Carlsbad, CA). A no-enzyme control (0.01% BSA in TES assay buffer) was added to columns 1-2.
2. 25 nL, library and DMSO controls were added to each well with a pin tool (Kalypsys).
3. The assay plates were incubated for 30 minutes at room temperature.
4. 1 µL of master mix (500 nM glutathione reductase (GR), 5 mM reduced glutathione (GSH), 2.5 mM NADPH in assay buffer) was added.
5. 1 µL of cumene hydroperoxide (CHP) ([2.5 mM] in 50% EtOH) was then added within 5 minutes to initiate the reaction. Final concentrations were: 200 nM GPX4, 1 mM GSH, 0.5 mM CHP, 0.5 mM NADPH, 100 nM GR, 0.01% BSA.
6. Initial fluorescence readout (t=0) at 340/450 nm was measured using a ViewLux multimodal detector (PerkinElmer, Waltham, MA).
8. Endpoint fluorescence readout (t=15) at 340/450 nm was measured 15 min after room temperature incubation.

Row | SMILES | activity change, negative = inhibition [%] | Potency | outcome
1 | O=C1CCCN1CC#CCN1CCCC1 | -2.36 |  | 
2 | CCCN1CCC[C@H](c2cccc(O)c2)C1 | -7.11 |  | 
3 | CCC(=O)O[C@@H]1C=C2CCC3C(CCC4(C)C3CC[C@@H]4OC(=O)CC)C2CC1 (stereo not given in full) | -10.2 |  | 
4 | O=C(N[C@H]1CN2CCC1CC2)c1ccc(Cl)cc1 |  | inactive | 
5 | COCC1(CO)C(=O)C2CCN1CC2 (stereo not given) | 4.74 |  | 
6 | CN1C2CCC1CC(OC(=O)c1cc(Cl)cc(Cl)c1)C2 (stereo not given) | -10.3 |  | 
7 | Cc1ccccc1-n1c(Cn2ncc3c(N)ncnc32)nc2cccc(C)c2c1=O | 4.89 |  | 
8 | COc1cc(C(O)CN)ccc1O (stereo not given) | 3.74 |  | 
9 | NC(CCP(=O)(O)O)C(=O)O (stereo not given) |  |  | inactive
10 | C[C@]12N[C@H](Cc3ccccc31)c1ccccc12 |  |  | inactive
11 | CC1(N2CCC(n3c([C@@H]4CCCNC4)nc4ccccc43)CC2)CCCCCCC1 |  | inactive | 
12 | Cn1cnc(CCN)c1 | 4.41 |  | 
13 | Clc1cnc(Oc2ccc(Oc3ncc(Cl)cc3Cl)cc2)c(Cl)c1 | 1.25 |  | 
14 | CC(C)NC(C)Cc1ccc(I)cc1 (stereo not given) |  | inactive | 
15 | NC1=NC(=O)N2CC12 (stereo not given) |  | inactive | 
16 | O=C(Oc1ccc([N+](=O)[O-])cc1)N1CCN(Cc2cccc(Oc3ccccc3)c2)CC1 | -8.99 |  | 
17 | CC[C@@H](C(N)=O)N1CCCC1=O |  | inactive | 
18 | O=[N+]([O-])/N=C1\NCCN1Cc1ccc(Cl)nc1 |  |  | inactive
19 | Clc1ccccc1C(c1ccccc1)(c1ccccc1)n1cccn1 | -7.69 |  | 
20 | COC(=O)c1cncn1C(C)c1ccccc1 (stereo not given) | 0.357 |  | 

Row | SMILES | activity change, negative = inhibition [%] | Potency | outcome
21 | NC(CP(=O)(O)O)C(=O)O (stereo not given) |  |  | inactive
22 | O=[N+]([O-])c1ccc([As](=O)(O)O)cc1 | -8.11 |  | 
23 | C[C@]12CC[C@@H]3[C@@H](CCC4=CC(=O)CC[C@@H]43)[C@@H]1CC[C@@H]2OC(=O)CCc1ccccc1 | -1.68 |  | 
24 | C[C@@H]1O[C@H](C[N+](C)(C)C)C[C@H]1O |  |  | inactive
25 | Cc1c(C(=O)Nc2cccc(C(F)(F)F)c2)cc(-c2ccccc2)n1CCCN1CCOCC1 | -16.4 |  | 
26 | CCc1c(C(=O)C(N)=O)c2c(OCC(=O)O)cccc2n1Cc1ccccc1 | -6.08 |  | 
27 | C[C@@H](N)Cc1cnc[nH]1 |  |  | inactive
28 | CC(Cc1ccc(O)cc1)NCC(O)c1cc(O)cc(O)c1 (stereo not given) |  | inactive | 
29 | CC[N+]1(CCOC(=O)C(O)(c2ccccc2)c2ccccc2)CCCCC1 | 0.43 |  | 
30 | CCCCCCCCCCCCCCCC[N+](C)(C)C |  |  | inactive
31 | CCOC(=O)c1c(C(C#N)=CN)c2ccc(Cl)c(Cl)c2n1C | -9.88 |  | 
32 | CCCN1CCO[C@@H]2c3cc(O)ccc3OC[C@H]21 |  | inactive | 
33 | COC(=O)[C@@H](N)CCCN=C(N)N[N+](=O)[O-] |  | inactive | 
34 | Oc1ccc2c3c1O[C@H]1c4[nH]c5c(c4C[C@@]4(O)[C@@H](C2)N(CC2CC2)CC[C@]314)C[C@@]1(O)[C@H]2Cc3ccc(O)c4c3[C@@]1(CCN2CC1CC1)[C@H]5O4 | -10.9 |  | 
35 | C=CCN1CC[C@]23CCCCC2[C@H]1Cc1ccc(O)cc13 (stereo not given in full) | 4.71 |  | 
36 | O=C(O)Cc1cnc[nH]1 | 0.857 |  | 
37 | NC(=O)CN1CC(O)CC1=O (stereo not given) |  |  | inactive
38 | NCc1cc(=O)[nH]o1 | -1.6 |  | 
39 | O=C(Cc1ccc(Cl)c(Cl)c1)N1CCCCC1CN1CCCC1 (stereo not given) | -18.3 |  | 
40 | O=S(=O)(F)Cc1ccccc1 | -0.358 |  | 
